Data on 40 molecules can be found in PubChem BioAssay (NCI).

Compounds without any hit were thinned out: in the full panel of roughly 83,000, 20% have a hit.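 How to read the values: 0–100, growth inhibition (40 = 60% inhibited); 0, no net growth; -100 to 0, cell death (-40 = 40% of starting cells died; -100 = all dead).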 Calls of active or inactive are those of the source. The calls were made as follows: active = growth percent below 10; inactive = the rest.

The subject of one experiment is MDA-MB-435 melanoma. Kind of experiment: NCI-60 one-dose screen, 48 h (100 = growth as untreated, 0 = no growth, -100 = all killed). The note with it: 10 µM.
As for `COc1ccccc1-n1c(-c2csc(NC(C)=O)n2)n[nH]c1=S`, the growth is 85.3% (inactive).

For the molecule `CCCCC1(O)CCCCC1`, the growth was 106% (inactive).

In the case of `CNS(=O)(=O)Oc1ccc(-c2sc3cc(OS(=O)(=O)NC)ccc3c2C(=O)c2ccc(OCCN3CCCCC3)cc2)cc1`, the growth was 70% (inactive).

Regarding `CCOC(=O)C1C(C(=O)OCC)C2C(=O)C3C(C(=O)OCC)C(C(=O)OCC)C3C(=O)C12` (stereo not given), the growth was 105% (inactive).

Turning to `C[C@]12CC[C@@H]3c4ccc(O)cc4CC[C@H]3[C@@H]1CC[C@@H]2NS(=O)(=O)c1ccc(C(F)(F)F)cc1`, the growth is 22.3% (inactive).

For `COc1cc2cc(Oc3ccc(NC(=O)Nc4ccc(Cl)c(Cl)c4)cc3)c(C)nc2cc1OC`, the growth was 12.3% (inactive).

As to `Cc1c(C(N)=O)sc2c1c(=O)n(Cc1ccccc1)c1nnc(-c3ccc(Br)cc3)n21`, the growth was 39% (inactive).

In the case of `O=C(NCCCNS(=O)(=O)c1ccc(Cl)cc1)Nc1ccc(-n2cc(-c3ccncc3)c(-c3ccc(Cl)c(O)c3)n2)cc1`, the growth is 28.4% (inactive).

On to `CNC(=O)c1cc(Oc2ccc3c(c2)sc2nc(-c4ccc(N)cc4)cn23)ccn1`, for which the growth is 13% (inactive).

For the molecule `O=C1CSC(=S)N1/N=C/c1ccc(Cl)s1`, the growth is 106% (inactive).

For `COc1ccc(-c2cc(-c3ccc(Cl)cc3)nc(SCCCC(=O)NO)n2)cc1`, the growth is 18.1% (inactive).

In the case of `COc1ccc(-c2nn(-c3cccc(Cl)c3)cc2-c2cc(-c3ccccc3)nc(N)n2)cc1`, the growth is 57% (inactive).

Consider `O=[N+]([O-])c1cccc(/C=N/NC(=S)NC23CC4CC(CC(C4)C2)C3)c1`, for which the growth is 84.8% (inactive).

Turning to `O=C1c2c(c3c4ccccc4n(CCCCCCN4CCOCC4)c3c3[nH]c4ccccc4c23)C(=O)N1O`, the growth was 56.4% (inactive).

Turning to `Nc1cc(-c2ccncc2)c[nH]c1=O`, the growth is 115% (inactive).

`COc1cc(-c2nn(-c3ccc(NC(=O)NCCCNC(=O)c4ccccc4)cc3)cc2-c2ccncc2)ccc1Cl`: the growth is 2.49% (active).

Regarding `C=CCn1c(SCC(=O)Nc2ccc(C(=O)/C=C/c3cc(OC)c(OC)c(OC)c3)cc2)nnc1-c1cc(-c2ccc(Cl)cc2)nc2ccccc12`, the growth was 92.9% (inactive).

With `CCCCCOC(=O)Nc1nc(=O)n(C2O[C@H](C)[C@@H](O)[C@H]2O)cc1F` (stereo not given in full), the growth was 98.4% (inactive).

Take `COc1ccc2c(c1)OC(N)=C(C#N)C2c1cc(OC)c(OC)c(OC)c1` (stereo not given): the growth is -16.7% (active).

As for `CC(C)(C)OC(=O)N1CCc2c(sc3ncnc(N/N=C/c4ccccc4Br)c23)C1`, the growth is 77.9% (inactive).

Consider `Cc1cc(CCNC=O)c(C)c2c1sc1ccccc12`, for which the growth is 94.5% (inactive).

Take `Nc1ccn(Cc2nnc(CCC(=O)c3nc4ccccc4[nH]3)o2)c(=O)n1`: the growth was 91.9% (inactive).

As to `CNC(=O)c1cc(Oc2ccc3c(c2)sc2nc(-c4ccc(NC(=O)Nc5ccc(Cl)c(C(F)(F)F)c5)cc4)cn23)ccn1`, the growth is 91.1% (inactive).

Regarding `COc1ccc(/C=C/C(=O)C(=O)/C=C/c2ccc(OC)c(OC)c2)cc1OC`, the growth is 12.2% (inactive).

For `COc1ccc(C(c2ccc(OCCN(C)C)cc2)c2cc3ccccc3c3ccccc23)cc1` (stereo not given), the growth was -25.4% (active).

The subject of a further experiment is SW-620 colon. The description is as above. The note with it: 10 µM.
In the case of `CC(C)(C)c1ccc(S(=O)(=O)Oc2ccc(NC(=O)C3CCCCC3)cc2)cc1`, the growth was 51.9% (inactive).

For the molecule `OCCn1cccn1`, the growth is 101% (inactive).

On to `O=C(/C=C/C=C/c1c(C2CC2)nc2ccccc2c1-c1ccc(F)cc1)c1cccs1`, for which the growth was 6.11% (active).

On to `NS(=O)(=O)c1ccc(N2N=C(c3ccccc3)CCC2=O)cc1`, for which the growth was 109% (inactive).

Take `COc1cc(C2C(C#N)=C(N)Oc3cc(O)ccc32)cc(OC)c1OC` (stereo not given): the growth was 21.4% (inactive).

On to `CC(C)N(CCOc1ccc(-c2nc3sccn3c2-c2ccnc(S(C)(=O)=O)n2)cc1)C(C)C`, for which the growth was 78.2% (inactive).

Regarding `CCCCCCCCCCCCCCCCCC[n+]1ccc2c(C)c3c(c(C)c2c1)c1cc(O)ccc1n3CC`, the growth is 13.3% (inactive).

For `CC(C)c1cc(N=O)cc(C(C)C)c1O`, the growth was 100% (inactive).

Take `NS(=O)(=O)Oc1ccc2c(ccn2C(=O)C23CC4CC(CC(C4)C2)C3)c1`: the growth is 103% (inactive).

For `COc1cc(-c2nn(-c3cccc(NC(=O)NCCNC(=O)c4ccccc4)c3)cc2-c2ccncc2)ccc1Cl`, the growth was 11.8% (inactive).

As for `CCOC(=O)N/N=C/c1ccc(OC)c(OC)c1`, the growth is 109% (inactive).

Take `CC(C)Cc1ccc([C@H](C)C(=O)O)cc1`: the growth was 110% (inactive).

As to `CCc1ccc(C2=NN(c3ccc(S(C)(=O)=O)cc3)C(=O)CC2)cc1`, the growth is 12.4% (inactive).

As to `CN1CCc2c(sc3nc4n(-c5ccc(Cl)cc5)c(=O)[nH]n4c(=O)c23)C1`, the growth was 109% (inactive).

For `CC(C)(C)OC(=O)N1CCc2c(sc3ncnc(N/N=C/c4cccc5ccccc45)c23)C1`, the growth is 27.3% (inactive).

Turning to `COc1ccccc1-n1c(-c2csc(NC(C)=O)n2)n[nH]c1=S`, the growth is 105% (inactive).

Turning to `CCCCC1(O)CCCCC1`, the growth was 102% (inactive).

With `CNS(=O)(=O)Oc1ccc(-c2sc3cc(OS(=O)(=O)NC)ccc3c2C(=O)c2ccc(OCCN3CCCCC3)cc2)cc1`, the growth is 65.1% (inactive).

As for `CCOC(=O)C1C(C(=O)OCC)C2C(=O)C3C(C(=O)OCC)C(C(=O)OCC)C3C(=O)C12` (stereo not given), the growth is 111% (inactive).

On to `C[C@]12CC[C@@H]3c4ccc(O)cc4CC[C@H]3[C@@H]1CC[C@@H]2NS(=O)(=O)c1ccc(C(F)(F)F)cc1`, for which the growth was 69.7% (inactive).

Turning to `COc1cc2cc(Oc3ccc(NC(=O)Nc4ccc(Cl)c(Cl)c4)cc3)c(C)nc2cc1OC`, the growth was 23.4% (inactive).

As to `Cc1c(C(N)=O)sc2c1c(=O)n(Cc1ccccc1)c1nnc(-c3ccc(Br)cc3)n21`, the growth is 33.1% (inactive).

Take `O=C(NCCCNS(=O)(=O)c1ccc(Cl)cc1)Nc1ccc(-n2cc(-c3ccncc3)c(-c3ccc(Cl)c(O)c3)n2)cc1`: the growth was 50.3% (inactive).

On to `CNC(=O)c1cc(Oc2ccc3c(c2)sc2nc(-c4ccc(N)cc4)cn23)ccn1`, for which the growth is 34.8% (inactive).

`O=C1CSC(=S)N1/N=C/c1ccc(Cl)s1`: the growth is 108% (inactive).

Take `COc1ccc(-c2cc(-c3ccc(Cl)cc3)nc(SCCCC(=O)NO)n2)cc1`: the growth is 14.2% (inactive).

Take `COc1ccc(-c2nn(-c3cccc(Cl)c3)cc2-c2cc(-c3ccccc3)nc(N)n2)cc1`: the growth is 45.3% (inactive).

Take `O=[N+]([O-])c1cccc(/C=N/NC(=S)NC23CC4CC(CC(C4)C2)C3)c1`: the growth is 88.5% (inactive).

With `O=C1c2c(c3c4ccccc4n(CCCCCCN4CCOCC4)c3c3[nH]c4ccccc4c23)C(=O)N1O`, the growth was 4.79% (active).

As for `Nc1cc(-c2ccncc2)c[nH]c1=O`, the growth is 110% (inactive).

`COc1cc(-c2nn(-c3ccc(NC(=O)NCCCNC(=O)c4ccccc4)cc3)cc2-c2ccncc2)ccc1Cl`: the growth was 33.3% (inactive).

With `C=CCn1c(SCC(=O)Nc2ccc(C(=O)/C=C/c3cc(OC)c(OC)c(OC)c3)cc2)nnc1-c1cc(-c2ccc(Cl)cc2)nc2ccccc12`, the growth was 90.7% (inactive).

On to `CCCCCOC(=O)Nc1nc(=O)n(C2O[C@H](C)[C@@H](O)[C@H]2O)cc1F` (stereo not given in full), for which the growth was 99.1% (inactive).

On to `COc1ccc2c(c1)OC(N)=C(C#N)C2c1cc(OC)c(OC)c(OC)c1` (stereo not given), for which the growth was 17.1% (inactive).

With `CC(C)(C)OC(=O)N1CCc2c(sc3ncnc(N/N=C/c4ccccc4Br)c23)C1`, the growth is 55% (inactive).

Turning to `Cc1cc(CCNC=O)c(C)c2c1sc1ccccc12`, the growth is 102% (inactive).

In the case of `Nc1ccn(Cc2nnc(CCC(=O)c3nc4ccccc4[nH]3)o2)c(=O)n1`, the growth is 83.5% (inactive).

As for `CNC(=O)c1cc(Oc2ccc3c(c2)sc2nc(-c4ccc(NC(=O)Nc5ccc(Cl)c(C(F)(F)F)c5)cc4)cn23)ccn1`, the growth is 103% (inactive).

With `COc1ccc(/C=C/C(=O)C(=O)/C=C/c2ccc(OC)c(OC)c2)cc1OC`, the growth is 4.43% (active).

Take `COc1ccc(C(c2ccc(OCCN(C)C)cc2)c2cc3ccccc3c3ccccc23)cc1` (stereo not given): the growth was -46.6% (active).
